TGFb SMAD3 inh: inhibitors of TGF-b signaling; Potency, µM (highest dose often 46.1 µM), for the others: at the highest dose activity, negative = inhibition, usual class: inhibitors; AID 588855; hit rate 1.2% among 410,000; HepG2 CAGA-GFP TGF-b/SMAD3 reporter, GFP fluorescence, 18 h; TGF-beta stimulated, 500 pg/mL final; further: on the % scale 0 is the no-effect control and ±100 the full control effect; nearly all actives have a fitted effect of over 65% in size
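Inhibition of TGF-beta-driven CAGA-GFP reporter expression in HEPG2 cells is measured by cellular GFP fluorescence after 18 h stimulation with 500 pg/mL recombinant TGF-beta in 1% FBS medium at 37 degrees C.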
HepG2 tox: counter-screen for TGF-b inhibitors: cytotoxicity in HepG2 cells; AID 588856; HepG2 CAGA-GFP viability, ATP luminescence, 18 h; hit rate 0.76% among 410,000; Potency, µM (series often up to 46.1 µM), without a hit: top-dose activity change, negative = cytotoxicity, hits mostly cytotoxic
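CellTiter-Glo luminescence gave cytotoxicity after 18 hours at 37 degrees C. The cells were HepG2 CAGA-GFP in 1% FBS DMEM, stimulated with 500 pg/mL TGF-beta after compound addition. %Activity was normalised to no-cell wells (complete cell-killing) and DMSO (no toxicity), and curves were fitted and classified.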
DT40 TDP1 no CPT: qHTS for Inhibitors of human tyrosyl-DNA phosphodiesterase 1 (TDP1): qHTS in cells in absence of CPT | DT40 Tdp1-/- hTDP1 cells, no CPT, ATP luminescence, 48 h | hit rate 15% among 420,000 | Potency, µM (doses to about 46.2 µM), without a hit: at the highest dose activity change, negative = growth inhibition, most hits filed as inhibitors | AID 686978, 2013; further: on the % scale 0 is the no-effect control and ±100 the full control effect; nearly all actives have a fitted effect of over 55% in size
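Chicken DT40 Tdp1-/- cells complemented with human TDP1, screened without camptothecin (DMSO vehicle only), 400 cells/well. Compounds pin-transferred, cells incubated at 37 °C for at least 48 hr. Growth read as ATP-dependent luminescence (CellTiter-Glo, 30 min at RT).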
DT40 TDP1 CPT: DT40-hTDP1 cell growth loss with CPT; chicken DT40 Tdp1-/-;hTDP1 cells + 20 nM CPT, ATP luminescence, 48 h; hit rate 12% among 420,000; Potency, µM (highest dose often 46.2 µM), inactives show at the top dose activity change, negative = growth inhibition, most hits filed as inhibitors; further: on the % scale 0 is the no-effect control and ±100 the full control effect; nearly all actives have a fitted effect of over 55% in size
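Cell growth measured by CellTiter-Glo luminescence after a minimum 48 h, 37 C compound exposure with 20 nM CPT in Tdp1-knockout DT40 cells stably expressing hTDP1, seeded 400/well; qHTS titration format.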
HT1080-NT tox: kills 2HG-producing HT-1080-NT fibrosarcoma cells; HT-1080-NT fibrosarcoma viability, CellTiter-Glo ATP luminescence, 48 h; Potency, µM (top dose mostly 46.1 µM), inactives show top-dose activity, negative = less viability, most hits filed as cytotoxic; hit rate 1.6% among 360,000;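 further: NT is the 2HG producing partner of a matched IDH1 knockdown line; 0% = DMSO-treated cells and -100% = media-only wells without cells; nearly all actives have a fitted effect of over 55% in size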
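Toxicity toward the 2HG-producing NT line was scored as %Activity, normalised to DMSO and no-cell wells, from CellTiter-Glo luminescence after 48 hours' treatment.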
HT1080 IDH1KD tx: kills HT-1080 cells with IDH1 knockdown; HT-1080 IDH1 knockdown viability, ATP luminescence, 48 h; Potency, µM (doses to about 46.1 µM), inactives show at the highest dose activity, negative = toxicity, hits mostly cytotoxic; AID 686971; hit rate 2% among 360,000;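 further: 0% = DMSO wells and -100% = cell-free medium wells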
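Assay cells: HT-1080 with IDH1 knockdown, 750 per well, RPMI/5% FBS. Exposure: 48 h at 37 °C following 2 h pre-incubation. Read: CellTiter-Glo luminescence; fitted concentration-response, curve class assigned.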
Starred values were filed as active, the others as inactive; ? = inconclusive; . = not tested or not shown; [ ] = remark or other dose. The list is not random: actives were taken first. Their share in the collection is about 17%. The call rests on the fitted dose curve; in most records, active means well fitted curve in the direction sought with a large enough effect; inconclusive means small, poorly fitted or top-dose-only effect, or another doubt; inactive means no such curve, though single readings can be large; an effect the other way counts as inactive or inconclusive. Potency means the concentration at half of the fitted maximal effect.

SMILES	TGFb SMAD3 inh	HepG2 tox	DT40 TDP1 no CPT	DT40 TDP1 CPT	HT1080-NT tox	HT1080 IDH1KD tx
CCC(c1nnnn1CCc1ccccc1)N(Cc1ccco1)Cc1cc2cc(C)cc(C)c2[nH]c1=O (centres undefined)	?	11.1%	23.1µM*	18.4µM*	-21.3%	-20.3%
S=c1[nH]nc(-c2cccc(Cl)c2)n1CCN1CCCCC1	0.3%	-5.3%	-16.3%	3.3%	12.0%	11.3%
CCOC(=O)c1ccc(N=Cc2cnc(N)nc2N)cc1	7.5%	-0.3%	-20.2%	?	-13.8%	-4.1%
COc1cccc(CNC(=O)CSc2n[nH]c(-c3ccccc3Cl)n2)c1	25.4%	-4.5%	?	-25.5%	.	.
COc1ccc(C(=O)/C=C/c2ccc(O)cc2)c(O)c1CC=C(C)C	?	-82.1%	?	13µM*	?	23.1µM*
COC(=O)c1ccc(N2CCN(C)CC2)c(NC(=O)COc2ccc(C)cc2)c1	-7.8%	-10.1%	-16.3%	?	24.3%	-8.1%
Cc1cc(C)cc(NS(=O)(=O)c2ccc(-n3cccn3)cc2)c1	?	-32.5%	?	16.4µM*	.	.
O=C(CSc1nc2ccccc2s1)CSc1nc2ccccc2s1	-16.6%	-31.6%	-4.9%	3.5%	?	5.2%[9.24 µM]
O=C(c1cnn(-c2nccc(-c3ccccc3C(F)(F)F)n2)c1C1CC1)N1CCN(CCO)CC1	.	.	-15.8%	-11.5%[9.04 µM]	.	.
CCN(CC)S(=O)(=O)c1cccc(NC(=O)CN(C)C2CCCCC2)c1	2.1%	3.2%	14.6µM*	?	-18.1%	-6.2%
Cc1nn(-c2ccccc2)c(=S)n1-c1ccccc1	0.0%	-7.8%	13µM*	20.6µM*	-1.1%	-6.6%
O=C(N/N=C/c1ccco1)c1cc(-c2ccc(Cl)cc2)n[nH]1	5.8%	-0.4%	-10.1%	10.1%	5.3%	3.8%
CCOc1ccc(CN(C)C(=O)CCN2C(=O)c3ccccc3C2=O)cc1OC	25.8%	7.7%	-5.8%	10.4%	12.6%	1.0%
Cn1c(=O)c2c(-c3ccccc3Cl)n(-c3cc(Cl)ccc3O)cc2n(C)c1=O	?	-33.2%	?	20.6µM*	.	.
O=c1cc(C(F)(F)F)[nH]c2c(C(F)(F)F)cccc12	?	-34.9%	16.4µM*	18.4µM*	?	?
COc1ccc(C(=O)NCC(=O)N=Nc2c(O)n(Cc3ccccc3)c3ccccc23)cc1OC	-0.4%	-2.0%	16.4µM*	?	-10.1%	-12.8%
Cc1cccc(CN2C(=O)c3ccccc3S(=O)(=O)c3ccc(C(=O)N4CCN(c5cc(C)ccc5C)CC4)cc32)c1	?	4.8%	-28.2%	-21.2%	.	.
COC(=O)c1ccc(-c2nc3ccccc3[nH]2)cc1	-10.7%	-35.3%	23.1µM*	?	?	?
NC(=O)C1CCCN(Cc2ccc3c(c2)CN(Cc2ccccc2)CCO3)C1 (centres undefined)	.	.	-17.7%	5.8%[9.04 µM]	.	.
CCCNC(=O)CNC(=O)c1ccccc1OCC(=O)Nc1ccc(Br)cc1	-7.0%	1.6%	?	-2.9%	.	.
CCOc1cc(NC(=O)c2ccco2)c(OCC)cc1NC(=O)c1ccco1	20.0%	16.7%	2.91µM*	-20.3%	32.1%	20.4%
CCCCC(=O)N(C)c1c(CC)nc2c(OCC=C(C)C)cccn12	7.4%	-31.0%	20.6µM*	?	?	?
CCCCN(C(=O)CSCC(=O)Nc1ccc(OC)cc1)c1c(N)n(Cc2ccccc2)c(=O)[nH]c1=O	2.7%	-15.4%	0.1%	-8.2%	0.3%	10.6%
CCOc1ccccc1NC(=O)N1CCN(S(=O)(=O)c2ccc3c(ccn3C)c2)CC1	-13.8%	-7.2%	-27.2%	-15.9%	.	.

Screens as filed in PubChem.
